# Measurements as given in paper PMC5540273 (PLoS ONE, 2017).
# Like-named read-outs stand apart in the source and are kept apart here.
# Assays:
# DCAMKL2 = system: T1, DCAMKL2; settings: concentration: 1 μM,replicates: in singlicate; n = 1
# T1 construct: gene DCLK2
# DCAMKL3 = system: T2, DCAMKL3; settings: concentration: 1 μM,replicates: in singlicate; n = 1
# T2 construct: gene DCLK3
# DDR1 = settings: concentration: 1 μM,replicates: in singlicate; n = 1
# DDR2 = settings: concentration: 1 μM,replicates: in singlicate; n = 1
# DLK = system: T3, DLK; settings: concentration: 1 μM,replicates: in singlicate; n = 1
# T3 construct: gene MAP3K12
# DMPK2 = system: T4, DMPK2; settings: concentration: 1 μM,replicates: in singlicate; n = 1
# T4 construct: gene CDC42BPG
# DMPK = settings: concentration: 1 μM,replicates: in singlicate; n = 1
# DRAK1 = system: T5, DRAK1; settings: concentration: 1 μM,replicates: in singlicate; n = 1
# T5 construct: gene STK17A
# DRAK2 = system: T6, DRAK2; settings: concentration: 1 μM,replicates: in singlicate; n = 1
# T6 construct: gene STK17B
# DYRK1A = settings: concentration: 1 μM,replicates: in singlicate; n = 1
# DYRK1B = settings: n = 1
# DYRK2 = settings: concentration: 1 μM,replicates: in singlicate; n = 1
# EGFR = settings: concentration: 1 μM,replicates: in singlicate; n = 1
# EIF2AK1 = settings: concentration: 1 μM,replicates: in singlicate; n = 1
# EPHA1 = settings: concentration: 1 μM,replicates: in singlicate; n = 1
# EPHA2 = settings: concentration: 1 μM,replicates: in singlicate; n = 1
# EPHA3 = settings: concentration: 1 μM,replicates: in singlicate; n = 1
# EPHA4 = settings: concentration: 1 μM,replicates: in singlicate; n = 1
# EPHA5 = settings: concentration: 1 μM,replicates: in singlicate; n = 1
# EPHA6 = settings: n = 1
# [1] = concentration: 1 μM,replicates: in singlicate
# 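Also: KINOMEscan kinase panel screen.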
smiles,measurement,setting,value
C[C@@H]1CCN(C(=O)N2CCCC2)C[C@@H]1N(C)c1ncnc2[nH]ccc12,%Inh,DCAMKL2,0%
same,%Inh,DCAMKL3,99.8%
same,%Inh,DDR1,8%
same,%Inh,DDR2,0%
same,%Inh,DLK,8%
same,%Inh,DMPK2,0%
same,%Inh,DMPK,72%
same,%Inh,DRAK1,23%
same,%Inh,DRAK2,38%
same,%Inh,DYRK1A,0%
same,%Inh,DYRK1B; [1],0%
same,%Inh,DYRK2,0%
same,%Inh,EGFR,0%
same,%Inh,EIF2AK1,23%
same,%Inh,EPHA1,1%
same,%Inh,EPHA2,0%
same,%Inh,EPHA3,0%
same,%Inh,EPHA4,16%
same,%Inh,EPHA5,8%
same,%Inh,EPHA6; [1],20%
COc1ccc(Nc2nccc(N3CCC(NC(=O)c4cccc(C#N)c4)C3)n2)cc1 (centres unmarked) [GSK1379730],%Inh,DCAMKL2,0%
same,%Inh,DCAMKL3,0%
same,%Inh,DDR1,0%
same,%Inh,DDR2,12%
same,%Inh,DLK,40%
same,%Inh,DMPK2,0%
same,%Inh,DMPK,0%
same,%Inh,DRAK1,2%
same,%Inh,DRAK2,0%
same,%Inh,DYRK1A,22%
same,%Inh,DYRK1B; [1],39%
same,%Inh,DYRK2,0%
same,%Inh,EGFR,29%
same,%Inh,EIF2AK1,0%
same,%Inh,EPHA1,27%
same,%Inh,EPHA2,0%
same,%Inh,EPHA3,0%
same,%Inh,EPHA4,0%
same,%Inh,EPHA5,12%
same,%Inh,EPHA6; [1],0%
Cc1ccc(CC(=O)N2CCc3cc(-c4cn(C)c5ncnc(N)c45)ccc32)cc1 [GSK2634758],%Inh,DCAMKL2,0%
same,%Inh,DCAMKL3,0%
same,%Inh,DDR1,61%
same,%Inh,DDR2,44%
same,%Inh,DLK,21%
same,%Inh,DMPK2,68%
same,%Inh,DMPK,15%
same,%Inh,DRAK1,0%
same,%Inh,DRAK2,0%
same,%Inh,DYRK1A,0%
same,%Inh,DYRK1B; [1],0%
same,%Inh,DYRK2,7%
same,%Inh,EGFR,27%
same,%Inh,EIF2AK1,46%
same,%Inh,EPHA1,0%
same,%Inh,EPHA2,2%
same,%Inh,EPHA3,0%
same,%Inh,EPHA4,0%
same,%Inh,EPHA5,0%
same,%Inh,EPHA6; [1],0%
C[C@@H](Oc1cc(-n2cnc3cc(-c4ccncc4)ccc32)sc1C(N)=O)c1ccccc1Cl [GSK479719],%Inh,DCAMKL2,3%
same,%Inh,DCAMKL3,0%
same,%Inh,DDR1,0%
same,%Inh,DDR2,0%
same,%Inh,DLK,0%
same,%Inh,DMPK2,0%
same,%Inh,DMPK,0%
same,%Inh,DRAK1,0%
same,%Inh,DRAK2,0%
same,%Inh,DYRK1A,57%
same,%Inh,DYRK1B; [1],18%
same,%Inh,DYRK2,31%
same,%Inh,EGFR,28%
same,%Inh,EIF2AK1,18%
same,%Inh,EPHA1,0%
same,%Inh,EPHA2,29%
same,%Inh,EPHA3,100%
same,%Inh,EPHA4,21%
same,%Inh,EPHA5,0%
same,%Inh,EPHA6; [1],29%
Cn1ccc2ncnc(Oc3ccc(NC(=O)Nc4cnn(C(C)(C)C)c4)c(Cl)c3)c21,%Inh,DCAMKL2,5%
same,%Inh,DCAMKL3,2%
same,%Inh,DDR1,100%
same,%Inh,DDR2,100%
same,%Inh,DLK,0%
same,%Inh,DMPK2,0%
same,%Inh,DMPK,15%
same,%Inh,DRAK1,0%
same,%Inh,DRAK2,3%
same,%Inh,DYRK1A,11%
same,%Inh,DYRK1B; [1],62%
same,%Inh,DYRK2,6%
same,%Inh,EGFR,25%
same,%Inh,EIF2AK1,0%
same,%Inh,EPHA1,0%
same,%Inh,EPHA2,22%
same,%Inh,EPHA3,54%
same,%Inh,EPHA4,23%
same,%Inh,EPHA5,18%
same,%Inh,EPHA6; [1],89%
Cn1ccc2ncnc(Oc3ccc(NC(=O)Nc4cc(C(C)(C)C)on4)c(Cl)c3)c21,%Inh,DCAMKL2,15%
same,%Inh,DCAMKL3,0%
same,%Inh,DDR1,100%
same,%Inh,DDR2,99.4%
same,%Inh,DLK,0%
same,%Inh,DMPK2,6%
same,%Inh,DMPK,0%
same,%Inh,DRAK1,11%
same,%Inh,DRAK2,35%
same,%Inh,DYRK1A,26%
same,%Inh,DYRK1B; [1],39%
same,%Inh,DYRK2,23%
same,%Inh,EGFR,50%
same,%Inh,EIF2AK1,3%
same,%Inh,EPHA1,71%
same,%Inh,EPHA2,85%
same,%Inh,EPHA3,93.4%
same,%Inh,EPHA4,68%
same,%Inh,EPHA5,58%
same,%Inh,EPHA6; [1],99.6%
CS(=O)(=O)Nc1ccc(-c2ccnc3[nH]ccc23)cc1 [GSK993273],%Inh,DCAMKL2,0%
same,%Inh,DCAMKL3,0%
same,%Inh,DDR1,0%
same,%Inh,DDR2,0%
same,%Inh,DLK,83%
same,%Inh,DMPK2,13%
same,%Inh,DMPK,51%
same,%Inh,DRAK1,99.2%
same,%Inh,DRAK2,20%
same,%Inh,DYRK1A,88%
same,%Inh,DYRK1B; [1],84%
same,%Inh,DYRK2,44%
same,%Inh,EGFR,17%
same,%Inh,EIF2AK1,1%
same,%Inh,EPHA1,19%
same,%Inh,EPHA2,0%
same,%Inh,EPHA3,0%
same,%Inh,EPHA4,20%
same,%Inh,EPHA5,0%
same,%Inh,EPHA6; [1],6%
CC(C)c1nc(-c2cccc(NS(=O)(=O)c3ccccc3)c2)c(-c2ccnc(Nc3ccc4c(c3)CN(C)CC4)n2)s1 [GSK1649598],%Inh,DCAMKL2,17%
same,%Inh,DCAMKL3,17%
same,%Inh,DDR1,100%
same,%Inh,DDR2,42%
same,%Inh,DLK,69%
same,%Inh,DMPK2,61%
same,%Inh,DMPK,0%
same,%Inh,DRAK1,0%
same,%Inh,DRAK2,0%
same,%Inh,DYRK1A,4%
same,%Inh,DYRK1B; [1],20%
same,%Inh,DYRK2,23%
same,%Inh,EGFR,84%
same,%Inh,EIF2AK1,95.1%
same,%Inh,EPHA1,93.2%
same,%Inh,EPHA2,33%
same,%Inh,EPHA3,44%
same,%Inh,EPHA4,21%
same,%Inh,EPHA5,0%
same,%Inh,EPHA6; [1],66%
O=C(NCC1CC1)c1ccc(-c2cc(C(=O)NC3CC3)ccc2F)cc1 [GW810445],%Inh,DCAMKL2,22%
same,%Inh,DCAMKL3,0%
same,%Inh,DDR1,0%
same,%Inh,DDR2,35%
same,%Inh,DLK,12%
same,%Inh,DMPK2,0%
same,%Inh,DMPK,0%
same,%Inh,DRAK1,0%
same,%Inh,DRAK2,0%
same,%Inh,DYRK1A,0%
same,%Inh,DYRK1B; [1],24%
same,%Inh,DYRK2,0%
same,%Inh,EGFR,15%
same,%Inh,EIF2AK1,0%
same,%Inh,EPHA1,0%
same,%Inh,EPHA2,0%
same,%Inh,EPHA3,10%
same,%Inh,EPHA4,0%
same,%Inh,EPHA5,0%
same,%Inh,EPHA6; [1],0%
COc1cccc(OC)c1C(=O)Nc1cccc(-c2nn3ccccc3c2-c2ccnc(Nc3cccc(F)c3)n2)c1 [GSK361065],%Inh,DCAMKL2,0%
same,%Inh,DCAMKL3,16%
same,%Inh,DDR1,99.3%
same,%Inh,DDR2,57%
same,%Inh,DLK,0%
same,%Inh,DMPK2,84%
same,%Inh,DMPK,2%
same,%Inh,DRAK1,12%
same,%Inh,DRAK2,12%
same,%Inh,DYRK1A,0%
same,%Inh,DYRK1B; 1 µM,24%
same,%Inh,DYRK2,0%
same,%Inh,EGFR,91.7%
same,%Inh,EIF2AK1,0%
same,%Inh,EPHA1,4%
same,%Inh,EPHA2,11%
same,%Inh,EPHA3,0%
same,%Inh,EPHA4,0%
same,%Inh,EPHA5,11%
same,%Inh,EPHA6; 1 µM,11%
